Data as given in the supplement of paper PMC3334620.
The full ranking holds about 33,000 sequences; the median of “E-score (-0.5 to 0.5)” is about -0.056, and the highest 2% start at about 0.38. This is one part of a sample in which the highest values are shown more often than they occur.

What follows are sequences tested against Stb4 (UniProt P50104) (assay: PBM E-score (8-mer binding enrichment) (E-score (-0.5 to 0.5)); higher = stronger / more preferred TF binding). Conditions: protein concentration: 200 nM; construct: GST-DNA-binding domain.
In short: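 Using PURExpress in vitro transcription/translation, GST-tagged yeast transcription factors were made in full-length or DNA-binding-domain form. These were applied at about 100-200 nM to double-stranded universal all-10-mer Agilent arrays, and bound protein was detected with fluorescent anti-GST. Scans were normalised with masliner before the Universal PBM Analysis Suite assigned E-scores to ungapped eight-base words pooled with their reverse complements.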

Chain of UniProt P50104 (P50104 whole entry, the tested form may be a part): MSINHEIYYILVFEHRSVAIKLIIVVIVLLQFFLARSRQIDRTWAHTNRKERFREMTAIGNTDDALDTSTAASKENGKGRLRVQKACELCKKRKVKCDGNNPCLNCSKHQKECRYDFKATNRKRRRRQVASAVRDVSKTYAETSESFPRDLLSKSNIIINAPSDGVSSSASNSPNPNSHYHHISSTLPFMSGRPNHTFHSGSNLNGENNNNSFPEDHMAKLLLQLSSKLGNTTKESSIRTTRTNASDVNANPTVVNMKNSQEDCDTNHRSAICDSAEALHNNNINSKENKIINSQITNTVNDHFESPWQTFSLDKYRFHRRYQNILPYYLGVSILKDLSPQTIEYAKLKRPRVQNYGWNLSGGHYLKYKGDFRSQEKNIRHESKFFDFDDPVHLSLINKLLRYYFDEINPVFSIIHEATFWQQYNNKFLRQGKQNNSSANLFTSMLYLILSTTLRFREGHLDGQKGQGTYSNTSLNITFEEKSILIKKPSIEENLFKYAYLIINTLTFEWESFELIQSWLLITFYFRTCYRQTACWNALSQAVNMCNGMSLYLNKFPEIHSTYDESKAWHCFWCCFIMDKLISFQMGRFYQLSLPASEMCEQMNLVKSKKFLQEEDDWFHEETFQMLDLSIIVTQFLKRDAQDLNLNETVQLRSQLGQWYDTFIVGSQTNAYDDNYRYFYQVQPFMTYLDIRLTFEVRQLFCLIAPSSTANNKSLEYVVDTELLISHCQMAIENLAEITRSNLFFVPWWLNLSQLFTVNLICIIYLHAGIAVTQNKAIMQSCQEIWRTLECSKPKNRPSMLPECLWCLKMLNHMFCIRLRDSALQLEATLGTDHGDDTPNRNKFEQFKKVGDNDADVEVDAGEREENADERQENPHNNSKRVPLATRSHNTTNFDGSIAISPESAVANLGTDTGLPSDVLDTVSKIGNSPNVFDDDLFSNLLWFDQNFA

Sequence | PBM E-score
CCGCTCTA | 0.0787
ATAGCGGG | 0.0172
AAGCCTAA | -0.0457
GTTCGGGA | 0.453
ATCTCGGG | 0.449
CAATTGGA | -0.112
ACTGTACG | -0.153
GATCGGAC | 0.392
CCTATCCA | -0.196
CCGGGTCA | 0.276
AGATGAAG | -0.0847
CCAGGCTA | -0.289
ACCTTCGG | 0.404
ATTCGCAG | -0.152
ATTACCCC | 0.133
CTCGGCAC | 0.451
CCATCCGC | 0.28
GAGGAATC | -0.07
CAGGATCG | 0.0947
GTGAGTTA | -0.211
TATCCTGA | -0.0875
CCCGTACC | 0.245
CTTCTGTC | -0.158
AGGGCCCG | 0.205
AGGAAGTC | -0.19

Sequence | PBM E-score
AGGAAAGC | -0.0848
GCACCCGA | 0.434
CCGAATAC | 0.425
CAAGCGAA | -0.201
ATTGAGAA | -0.0694
ATGGCGTC | -0.158
ATCCGGGC | 0.405
CTATTGCA | -0.0693
CTACTGCA | -0.329
AAGGCCAA | -0.173
GAGGAGTA | -0.00803
AACCGAAA | 0.372
TTCCCAAA | -0.234
ATCCGAGC | 0.478
GTCGAATA | -0.181
ATTCTGCG | -0.0218
CAGGGGCG | -0.182
ATGTTCCG | 0.448
AGCGGATC | 0.255
ACCTCGTG | -0.0555
GATCGGGC | 0.22
ACATCCGC | 0.382
AATTTGCC | 0.0997
ATTTTCCG | 0.424
CCGCGCAA | 0.0559

Sequence | PBM E-score
CCGACGGA | 0.404
ACGAATTC | -0.192
ATTATGGA | -0.154
CGATCAAA | 0.0532
CTGCCGAC | 0.331
GCTCATCC | 0.127
TATTCGGA | 0.426
ATCGGTTA | 0.368
AAGCCGCA | 0.167
GCGAGCGC | -0.103
CCTCCGAC | 0.209
AGTTCCGG | 0.419
CGCCGAAC | 0.366
CCCAATGC | -0.17
CTTCCCGA | 0.438
CCCTTCGG | 0.401
CCCGAATA | 0.397
AGTCGGGA | 0.362
ACCACCAA | 0.031
CCTCGGAG | 0.408
AAATGGGG | -0.344
TCTAGAGA | -0.256
GGGTCGGA | 0.392
AGGCGAAT | -0.189
CCCATTAC | -0.104

Sequence | PBM E-score
CCCTATGC | -0.0929
TTCCGAAA | 0.468
CAGCTCCA | -0.265
CCATCCGG | 0.332
GATGCGAC | 0.0109
TACCGGTA | 0.149
ATACCGAG | 0.377
ATCCCGAT | 0.342
GCCCATTA | -0.168
ATTTTCGG | 0.423
ATAGCAAT | -0.185
GTCCCGAC | 0.376
AATGATTG | -0.164
ATCCGCGA | 0.247
CGGAACGA | 0.399
CTGGCAGC | -0.168
CACCGGAC | 0.215
GAACGGAA | 0.346
CAGCCGGG | 0.237
GGTCGGAC | 0.144
CAATCCGG | 0.244
CACTCGGC | 0.402
GCAGCCGA | 0.396
AAGCCGAC | 0.26
CTACGAAG | -0.247

Sequence | PBM E-score
CCACCACG | -0.109
GGGAAAGA | -0.0458
CCGAAGAG | 0.417
CACGGTCA | -0.197
CCGACCCG | 0.407
CAAATCTA | -0.211
AATGACGC | -0.238
CGGACCGC | 0.29
AATCTCGA | -0.0861
GGCGGAAC | 0.356
GGCCCGGA | 0.402
AGACAGCA | -0.0333
AATCCGGA | 0.363
CCGAGGCG | 0.398
ACCCGCGT | 0.188
CACGAAAA | -0.0798
CCGGCAGA | 0.286
AAAGTTAG | -0.00674
ACGAAACC | -0.0179
ATAAACCC | 0.0851
CGGAAGTA | 0.419
TGGAACCA | 0.0635
CGGAACAA | 0.444
CCCGAGTC | 0.395
AGCATACT | -0.166

Sequence | PBM E-score
CCCAGAGC | -0.299
AATATCCA | 0.0783
CACGAACC | -0.198
AACGGATT | 0.155
ATTCGGAG | 0.324
ACGGATTA | 0.145
CCGGGCCC | 0.303
ACTCGGGC | 0.263
CCGAAAAC | 0.41
ATGTGCAG | -0.166
CGCTTCCA | -0.0326
GTAGTTCA | 0.0756
GACCCGCC | 0.0652
CGGAAAAC | 0.37
ACGGAACA | 0.326
GCGAACGC | -0.0479
CTACAGTC | -0.214
ACGAAAAG | -0.23
GTAAGCAC | -0.144
GATTCGAC | -0.233
ATGAAAAT | 0.0835
CTCCGAAC | 0.427
TGGATACA | -0.147
GTATCCCA | -0.0937
AGTTTAGG | -0.238

Sequence | PBM E-score
ATTAACAC | 0.00046
ACTTCCGG | 0.411
GTCTAAAA | -0.0585
ATTAGCCC | -0.0135
CGTCCGAA | 0.336
ACGATCCA | -0.0732
GGGGTTTA | -0.0416
ACGGATCT | 0.28
GTTCCCCA | -0.244
CAGGAGCA | -0.163
CCCGTCGG | 0.386
CTACCCGA | 0.464
CACGGGAC | 0.214
GTTCCAAA | -0.0427
CTATCGTA | -0.199
AATAGGAG | -0.317
CTAGTCCA | -0.153
TGCGAACA | -0.144
CCCGAACC | 0.414
ACTATCCT | -0.0638
ATCTGACA | -0.0757
CAGGATTA | 0.00923
ACGAGAAC | -0.149
CGGAACAC | 0.367
CCGAGAGA | 0.373

Sequence | PBM E-score
CAGCTCGG | 0.392
CTCGGACA | 0.366
GCGAAGTA | -0.0361
ACTCCGAG | 0.395
CCATCACA | -0.197
CTGCAAAG | -0.28
CTTTCCGC | 0.324
CTATCCCA | -0.135
GTCAAAAC | -0.0364
GGAATCAC | 0.244
GATGTGGC | -0.0114
CTGGACGC | -0.278
TAGCCGGA | 0.384
ATTTCCGA | 0.47
CCTATCCG | 0.391
CGTTCGTA | -0.0524
CAACACAG | -0.278
ATATTCCC | 0.32
AGCCGCGG | 0.315
CTGAACTC | -0.175
CGAGGATA | 0.0376
TCAACCGA | 0.291
CCCCGATA | 0.145
ATGCTCGG | 0.404
ATCCGAAG | 0.48

Sequence | PBM E-score
CCCGGACC | 0.26
AAGCCATG | -0.117
CCGAGCAA | 0.406
CTGCCTAA | -0.169
GTTCGGCA | 0.418
CGTACCGA | 0.334
GATCCGCA | 0.316
CCTTCGCA | -0.236
AAGAGTGG | -0.179
CGGAGCCG | 0.352
AACTGTCC | 0.0472
GCACGGAC | 0.13
ACGAGTAG | -0.11
GTCGAGGA | -0.239
AACTGGAA | -0.0984
ACACGGAA | 0.338
AGCGACCC | 0.0831
AACGGATG | 0.304
CTCTTAAC | -0.0542
CGGCCTGA | 0.0862
CAGACGAA | 0.0157
AGCCCGGA | 0.361
ACGAACAG | -0.15
CAATGTCC | 0.00172
CTTCGTCA | -0.177

Sequence | PBM E-score
ACGACCCG | 0.251
GATTCGCA | -0.0177
TCGGCTAA | 0.455
ATGCGAGA | -0.117
CAGAACTA | -0.0215
ACCGAGCC | 0.356
CATTTCCA | -0.196
ACGTTCAG | -0.252
CCGAATCA | 0.361
CACCTCGG | 0.393
GACCGAAA | 0.255
TCCCGAGA | 0.453
CCGAACTA | 0.395
CACCCTCG | 0.0812
TGCGAAAA | -0.0153
AGCTCACA | -0.192
ATGGGCTA | -0.084
CGGCCCGA | 0.444
CGCACCGC | -0.00306
ACAGCATC | -0.102
TAGCCTCA | -0.198
CGGTCGGA | 0.388
GACTCGGA | 0.451
ACGAATCG | 0.0102
GATTCGGA | 0.43

Sequence | PBM E-score
ATCGGAGG | 0.199
CTTTCCGA | 0.463
AAACTGTG | -0.12
ACGGGGGG | -0.228
CAAATGCG | -0.127
CAGATCCA | 0.0283
CATACCGA | 0.287
ATGAGATC | -0.124
GTGATCTA | -0.0262
GATGCCGA | 0.411
GGTGCCGA | 0.402
CGGGAAGC | 0.299
ATCGCCCG | 0.152
ACCTCGAG | -0.0838
ACCTTCGT | -0.0808
ATGCTGTC | -0.134
CCTCTCCA | -0.309
GCCCGGGA | 0.308
GGGAAATA | 0.157
CTCCTCGA | -0.284
AGACCCGG | 0.305
ACACCCGC | 0.164
ATATGGCG | 0.0558
CGTCGGAA | 0.452
ACCCCGAC | 0.248

Sequence | PBM E-score
ATCGGGAG | 0.367
ACTAGGTA | -0.202
CACGGAAA | 0.352
GATCGGCC | 0.218
TGCACTAA | -0.112
GCATCCGA | 0.466
GCCACCGC | -0.0977
ATCTTCGA | -0.171
ACACAACC | -0.0108
AGGTCGGA | 0.345
GACTCGGC | 0.327
CTTTCGGC | 0.386
GCATATGC | -0.173
AGTGCCGA | 0.423
ATTCCGGC | 0.354
GCGTCCGA | 0.282
ACTCGGTA | 0.322
ACGCTACC | 0.00891
AGTTTCCC | 0.132
TACGGAGA | 0.0409
GGCGAGAC | -0.245
GATCGTAA | -0.0241
CGGAAGAA | 0.406
ATCGGCAA | 0.366
GTCGGAAC | 0.454

Sequence | PBM E-score
TGAGTGAA | -0.295
ACTCGGCA | 0.428
AGACCTTG | -0.312
AGCGTAGG | -0.0217
ATCTCCGC | 0.151
AGTTTTCG | 0.152
CCCCCGAG | 0.352
CCTCGGCG | 0.411
GGTTCGAA | -0.0143
AGCTGATA | -0.047
GTCTCGTA | -0.115
CGCCGGAG | 0.168
ATTCATTC | 0.172
GCATGAAA | -0.101
AGAGGTTC | 0.0565
GACGAGAA | -0.169
AGCTTCCC | -0.00142
ACCGAAGC | 0.287
CGCTTCCG | 0.402
CAAGTTTA | -0.136
GAATGGTC | 0.0599
ACCCTCGG | 0.426
TCGAGCCA | -0.204
CGAGTCAA | -0.0247
CGGACCGA | 0.419

Sequence | PBM E-score
CATTTAGG | -0.174
ATTCCCGC | 0.295
CCCTCGGC | 0.399
GTAAGTAC | 0.00926
ACGCTTTG | 0.035
AGGCGGAA | 0.278
AGTCTCGG | 0.39
CCCCGAGG | 0.375
AGCTAAGA | -0.055
AGCCGATG | 0.321
CTCCGAAG | 0.413
ACGAGAGC | -0.151
GTCTCCGA | 0.352
ATTAGAGG | 6e-05
CGCAGGAA | -0.0189
CTCCATTA | -0.148
AACCGAAC | 0.356
CCCACTCG | 0.0329
AGCCCCAC | -0.0851
ACCCCGAA | 0.369
GTATAGGA | -0.287
